Records with an inconclusive call do not appear. Calls of active or inactive are those of the source. Calls come from the whole dose curve; as a rule, active = well fitted activation curve with a large enough effect; inconclusive = small, poorly fitted or top-dose-only effect; inactive = flat fitted curve, though single readings scatter.
Test: qHTS for Inhibitors of Cell Surface uPA Generation: Confirmatory Assay for Cherry-picked Compounds; note: 0% is about no effect
Conditions: cell surface uPA activity generation, qHTS confirmation; series mostly up to 115 µM; inhibition: at the top concentration
Outline: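 RAW 264.7 cells at 4000/well, incubated overnight, then treated with compounds. After 24 h at 37 C, viability was read by ATPlite luminescence. An increase in signal indicates blocked uPA-dependent LF entry.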

inhibition, inactive:
c1csc(CN2CCOCC2)c1 0.583%
Cc1nc(SCc2nc3ccccc3[nH]2)c2oc3cc([N+](=O)[O-])ccc3c2n1 -3.44%
Cc1ccc(-n2cccc2C(=O)NS(=O)(=O)c2ccc(C)cc2)cc1 0.439%
COc1ccc(C2=C/C(=C\c3ccccc3OC(C)=O)C(=O)O2)cc1 -2.92%
COc1cc(CN2CCN(S(=O)(=O)c3ccccc3)CC2)cc(OC)c1OC 0.54%
O=C(Cc1ccc(Cl)cc1)NC(=S)Nc1ccccc1O 2.56%
Cc1ccc(OCc2cc(C(=O)N(C)Cc3cc(C4CC4)n[nH]3)no2)cc1C -3.14%
COc1ccc(CCNC(=O)COC(=O)CNS(=O)(=O)c2ccc(SC)c([N+](=O)[O-])c2)cc1 0.698%
COc1ccc2c(ccn2S(=O)(=O)c2ccccc2)c1 -3.74%
Cc1ccc(-c2cc(C(=O)NCC3CCCO3)no2)cc1 (stereo unspecified) -3.36%
COc1cc(NC(=O)CSc2nnc3ccc(-c4ccncc4)nn23)cc(OC)c1 1.04%
O=C(Nc1cccc(C2=NCCN2)c1)Nc1cccc(C2=NCCN2)c1 -3.27%
O=C(/C=C/c1cccc(F)c1)Nc1cc(S(=O)(=O)N2CCOCC2)ccc1Cl -2.51%
Cc1oc2c(Cl)c(Cl)c(O)c(CN(C)C)c2c1C(=O)c1ccc(Cl)cc1 4.02%
COc1ccc(/C=C/C(=O)Nc2ccccc2Cl)cc1S(=O)(=O)N1CCOCC1 -1.84%
CCOC(=O)c1c(C)oc2ccc(OC(=O)COc3c(F)c(F)c(F)c(F)c3F)cc12 -0.536%
O=C(CCCOc1ccc(Cl)cc1Cl)NCc1ccncc1 -0.921%
Cn1cccc1Cc1nnc(SCC(=O)Nc2ccc3c(c2)OCCO3)n1-c1ccc(F)cc1 -1.98%
CC(=O)N1CCN(C(=O)CSc2cc(C)c(Br)cc2C)CC1 -1.37%
COCC(=O)N1CCC(n2nccc2NC(=O)c2ccccc2OC)CC1 -3.69%
COc1ccc(OC)c(S(=O)(=O)N2CCC(NC(=O)c3ccccc3)CC2)c1 1.52%
